Data on seven compounds can be found in PubChem BioAssay (NCI).

Test systems include SK-MEL-2 melanoma; EKVX NSCLC; SN12C renal; UO-31 renal; TK-10 renal; ACHN renal; CAKI-1 renal; A498 renal; CCRF-CEM leukemia; MOLT-4 leukemia; SR leukemia; RPMI-8226 leukemia; OVCAR-8 ovarian; OVCAR-5 ovarian; SK-OV-3 ovarian; IGROV1 ovarian; OVCAR-3 ovarian; HS 578T breast; NCI/ADR-RES ovarian; OVCAR-4 ovarian.
Assay in all cases: NCI-60 one-dose screen, 48 h (100 = growth as untreated, 0 = no growth, -100 = all killed)
Common to all, as to details: 10 µM

The structures appear in SMILES notation. Compounds without any hit were thinned out: in the full panel of roughly 83,000, 20% have a hit.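 48-hour exposure, single concentration, 96-well plates; percent growth endpoint where 0 means no net growth. Active: below 10.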 Unmarked numbers belong to inactive results. The source made the active and inactive calls.

With `CCOC(=O)CN(c1sc(C)c(C)c1C(=O)OCC)S(=O)(=O)c1ccc(C)cc1`, the growth in the assay on SK-MEL-2 melanoma was 127%; in the assay with EKVX NSCLC, 101%; in the assay on SN12C renal, 87%; in the assay on UO-31 renal it was 80.7%; in the assay with TK-10 renal, 121%; in the assay on ACHN renal, 98.1%. Further, the growth in the assay on CAKI-1 renal was 72.8%; in the assay with A498 renal, 106%; in the assay on CCRF-CEM leukemia it was 94.4%; with MOLT-4 leukemia it was 97%; in the assay on SR leukemia, 96.9%; in the assay with RPMI-8226 leukemia, 98.2%. In addition, the growth is 105% in the assay with OVCAR-8 ovarian; 107% with OVCAR-5 ovarian; 87.1% with SK-OV-3 ovarian; 111% in the assay with IGROV1 ovarian; 109% with OVCAR-3 ovarian; 95.9% in the assay with HS 578T breast. The growth in the assay on NCI/ADR-RES ovarian is 88%.

As to `COC(=O)C1OC1c1cc([N+](=O)[O-])ccc1OC` (configuration not stated), the growth with SK-MEL-2 melanoma was 111%; with EKVX NSCLC it was 102%; in the assay on SN12C renal it was 107%; in the assay on UO-31 renal it was 74.4%; in the assay with TK-10 renal, 107%; in the assay with ACHN renal it was 108%. In addition, the growth with CAKI-1 renal was 83.2%; with A498 renal, 127%; in the assay on CCRF-CEM leukemia, 96%; in the assay with MOLT-4 leukemia, 83.6%; with SR leukemia, 84.4%; with OVCAR-8 ovarian it was 105%. Further, the growth in the assay with OVCAR-5 ovarian was 105%; in the assay on OVCAR-4 ovarian it was 101%; in the assay on SK-OV-3 ovarian it was 92.1%; in the assay on IGROV1 ovarian, 93%; in the assay on OVCAR-3 ovarian, 109%; in the assay on HS 578T breast, 111%. The growth in the assay with NCI/ADR-RES ovarian is 101%.

Take `COc1cc(C(=O)N2CCN(c3cc4c(cc3F)c(=O)c(C(=O)NO)cn4C3CC3)CC2)cc(OC)c1OC`: the growth was 90.2% in the assay on SK-MEL-2 melanoma; 89.5% in the assay with EKVX NSCLC; 108% with SN12C renal; 92.1% in the assay on UO-31 renal; 87.4% in the assay on TK-10 renal; 101% in the assay on ACHN renal. Further, the growth was 94.4% in the assay with CAKI-1 renal; 91.4% in the assay with A498 renal; 103% in the assay with MOLT-4 leukemia; 95% in the assay on SR leukemia; 85.2% in the assay with RPMI-8226 leukemia; 106% in the assay with OVCAR-8 ovarian. The growth was 98.1% in the assay on OVCAR-5 ovarian; 101% in the assay with OVCAR-4 ovarian; 103% with SK-OV-3 ovarian; 110% with IGROV1 ovarian; 108% in the assay with OVCAR-3 ovarian; 105% with HS 578T breast. Further, in the assay with NCI/ADR-RES ovarian, the growth was 100%.

Consider `CCOC(=O)C1C(C(=O)OCC)C2C(=O)C3C(C(=O)OCC)C(C(=O)OCC)C3C(=O)C12` (configuration not stated), for which the growth was 115% in the assay with SK-MEL-2 melanoma; 96.3% in the assay with EKVX NSCLC; 94.2% in the assay with SN12C renal; 94.8% in the assay on UO-31 renal; 112% in the assay on TK-10 renal; 98.8% in the assay with ACHN renal. Also, the growth with CAKI-1 renal was 101%; in the assay on A498 renal, 102%; in the assay with CCRF-CEM leukemia, 102%; in the assay on MOLT-4 leukemia, 106%; with SR leukemia, 117%; in the assay with RPMI-8226 leukemia, 101%. Moreover, the growth was 104% in the assay on OVCAR-8 ovarian; 108% in the assay with OVCAR-5 ovarian; 109% in the assay with SK-OV-3 ovarian; 118% in the assay with IGROV1 ovarian; 114% in the assay on OVCAR-3 ovarian; 108% with HS 578T breast. In addition, the growth with NCI/ADR-RES ovarian is 56%.

For `CCn1c(SCc2ccc(C)cc2)nnc1-c1nn(-c2ccc(Cl)cc2Cl)c(-c2ccc(Cl)cc2)c1C`, the growth with SK-MEL-2 melanoma is 4.93% (active); in the assay with EKVX NSCLC it was 10.4%; in the assay with SN12C renal, 1.66% (active); in the assay on UO-31 renal, 9.59% (active); in the assay on TK-10 renal it was 18.1%; in the assay with ACHN renal, 2.32% (active). For the same compound, the growth with CAKI-1 renal was 40.5%; in the assay on A498 renal, 18.9%; with MOLT-4 leukemia it was 2.46% (active); in the assay with SR leukemia, 6.14% (active); with RPMI-8226 leukemia, -3.78% (active); with OVCAR-8 ovarian, 12.9%. Also, the growth was 26.8% with OVCAR-5 ovarian; 16.9% in the assay on OVCAR-4 ovarian; -7.12% (active) with SK-OV-3 ovarian; 30.8% with IGROV1 ovarian; 15.8% with OVCAR-3 ovarian; 38.4% in the assay on HS 578T breast. Also, in the assay with NCI/ADR-RES ovarian, the growth was 52.1%.

Regarding `CC1(C)N=C(N)N=C(N)N1c1cccc(C#N)c1`, the growth was 79.1% with SK-MEL-2 melanoma; 67% in the assay with EKVX NSCLC; 94.3% with SN12C renal; 77.9% in the assay with UO-31 renal; 62.4% in the assay with TK-10 renal; 37.1% in the assay on ACHN renal. Further, the growth is 95.2% in the assay on CAKI-1 renal; 69.8% with A498 renal; 35.7% in the assay on CCRF-CEM leukemia; 31.2% in the assay on MOLT-4 leukemia; 33.8% in the assay on OVCAR-8 ovarian; 51% in the assay with OVCAR-5 ovarian. The growth in the assay on OVCAR-4 ovarian was 97.3%; in the assay with SK-OV-3 ovarian, 82.9%; in the assay on IGROV1 ovarian it was 42.6%; with OVCAR-3 ovarian, 60.7%; with HS 578T breast, 88.2%; in the assay with NCI/ADR-RES ovarian it was 75%.

For the compound `NC(=O)c1cccc(-n2ccc3cc(NC(=O)Nc4ccc(Cl)c(C(F)(F)F)c4)ccc32)n1`, the growth was 97.2% in the assay with SK-MEL-2 melanoma; 57.7% in the assay with EKVX NSCLC; 73.4% in the assay on SN12C renal; 77.3% with UO-31 renal; 83.7% in the assay with TK-10 renal; 71.3% with ACHN renal. Moreover, the growth in the assay on CAKI-1 renal is 61%; in the assay on A498 renal, 56.9%; in the assay with MOLT-4 leukemia it was 52%; in the assay on SR leukemia, 91.1%; in the assay with RPMI-8226 leukemia it was 70.5%; with OVCAR-8 ovarian, 72.1%. Further, the growth was 93.1% in the assay with OVCAR-5 ovarian; 77.6% with OVCAR-4 ovarian; 94.8% with SK-OV-3 ovarian; 74.5% with IGROV1 ovarian; 94.7% with OVCAR-3 ovarian; 46.5% in the assay on HS 578T breast. The growth in the assay on NCI/ADR-RES ovarian was 82%.
